Bioassay records as filed in PubChem.
An excerpt weighted towards active compounds, which were near 19% of everything screened.
TDP1 inh: inhibitors of human tyrosyl-DNA phosphodiesterase TDP1; Potency, µM (series often up to 130 µM), for the others: at the top dose activity change, negative = inhibition, most hits filed as inhibitors; recombinant TDP1, AlphaScreen DNA substrate cleavage; 0.28% of 350,000 active; further: potency means the concentration at half of the fitted maximal effect; nearly all actives have a fitted effect of over 40% in size
Target sequence (Q9NUW8 whole entry, looked up): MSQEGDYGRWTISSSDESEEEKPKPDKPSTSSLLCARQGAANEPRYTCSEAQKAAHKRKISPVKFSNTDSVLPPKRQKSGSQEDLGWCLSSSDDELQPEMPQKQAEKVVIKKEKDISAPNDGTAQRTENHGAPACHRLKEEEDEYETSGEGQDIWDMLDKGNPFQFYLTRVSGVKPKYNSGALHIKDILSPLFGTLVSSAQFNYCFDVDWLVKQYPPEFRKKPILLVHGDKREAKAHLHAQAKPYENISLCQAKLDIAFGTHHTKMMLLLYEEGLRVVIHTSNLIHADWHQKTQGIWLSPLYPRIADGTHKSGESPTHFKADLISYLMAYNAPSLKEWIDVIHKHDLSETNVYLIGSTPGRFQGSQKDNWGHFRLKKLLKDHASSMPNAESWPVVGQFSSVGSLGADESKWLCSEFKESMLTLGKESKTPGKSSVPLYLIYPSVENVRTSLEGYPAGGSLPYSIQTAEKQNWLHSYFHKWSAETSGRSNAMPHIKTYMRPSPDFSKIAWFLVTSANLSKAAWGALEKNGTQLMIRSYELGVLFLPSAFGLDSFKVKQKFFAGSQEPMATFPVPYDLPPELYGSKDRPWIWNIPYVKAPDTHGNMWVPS
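Here, a 5' biotin and 3' phosphotyrosine-FITC DNA oligonucleotide reports Tdp1 activity: intact substrate bridges AlphaScreen beads, while cleavage leaves a 3' phosphate and drops signal. All incubations at room temperature.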
IL-1B inflam inh: inhibitors of inflammasome signaling (IL-1 beta secretion). THP-1 LPS/ATP IL-1B secretion, AlphaLISA, 16 h; active compounds read low. activity change, % at 57.5 µM. 4.7% of 360,000 active. AID 743279; in the data active means activity change below about -50%; inconclusive means mostly about -30% to -49%
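Secreted IL-1B measured by AlphaLISA bead assay after 16 h compound exposure of THP-1 cells; compounds (final up to 57.5 uM) added 1 h before LPS (250 ng/mL) and ATP (1.25 mM) stimulation; lower signal means less secretion.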
Giardia killer: kills Giardia lamblia. Giardia lamblia trophozoite viability. activity change, % at 7.66 µM, hits read low. 0.15% of 340,000 active. AID 540267; in the data active means activity change below about -80%; inconclusive means between about -30% and that limit;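 further: parasites exposed to compound for two days anaerobically before the ATP read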
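Each well holds 100 Giardia trophozoites and compound. After two days (48 hrs) at 37 deg C in anaerobic conditions, ATP is quantified by luminescence.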
ELG1 repair inh: ELG1-dependent DNA repair inhibition. HEK293T ELG1-luciferase reporter, luminescence, 16 h; DNA damage induced by 5-fluorouridine. Potency, µM (series often up to 46.1 µM), for inactives: top-dose activity change, negative = inhibition, hits mostly inhibitors. 2.3% of 330,000 active. AID 504467; further: potency means the concentration at half of the fitted maximal effect; nearly all actives have a fitted effect of over 55% in size
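In this reporter screen, reduction of luminescence relative to DMSO vehicle indicated activity. Compounds and 5-fluorouridine were added together to 2,000 cells per well, incubated for 16 hr at 37 °C, then developed with ONE-Glo.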
DT40 TDP1 no CPT: qHTS for Inhibitors of human tyrosyl-DNA phosphodiesterase 1 (TDP1): qHTS in cells in absence of CPT. 15% of 420,000 active. DT40 Tdp1-/- hTDP1 cells, no CPT, ATP luminescence, 48 h. AID 686978, 2013. Potency, µM (titrated, usually from 46.2 µM), inactives show at the highest dose activity change, negative = growth inhibition, usual class: inhibitors; further: potency means the concentration at half of the fitted maximal effect; nearly all actives have a fitted effect of over 55% in size
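Seeded 400 DT40-hTDP1 cells/well (vehicle DMSO, no 20 nM CPT); pinned compounds; ≥48 hr at 37 °C; CellTiter-Glo luminescence as viability measure.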
DT40 TDP1 CPT: growth inhibition of DT40 Tdp1-/-;hTDP1 cells with camptothecin (screen for TDP1 inhibitors) | chicken DT40 Tdp1-/-;hTDP1 cells + 20 nM CPT, ATP luminescence, 48 h | Potency, µM (series often up to 46.2 µM), for inactives: top-dose activity change, negative = growth inhibition, actives largely listed as inhibitors | 12% of 420,000 active; further: potency means the concentration at half of the fitted maximal effect; nearly all actives have a fitted effect of over 55% in size
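Cell growth measured by CellTiter-Glo luminescence after a minimum 48 h, 37 C compound exposure with 20 nM CPT in Tdp1-knockout DT40 cells stably expressing hTDP1, seeded 400/well; qHTS titration format.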
* marks the source's active call; other numbers are inactive results; ? = inconclusive; / = no result shown. Unless noted, the call rests on the fitted dose curve; in most records, active means well fitted curve in the direction sought with a large enough effect; inconclusive means small, poorly fitted or top-dose-only effect, or another doubt; inactive means no such curve, though single readings can be large; an effect the other way counts as inactive or inconclusive. On the % scale 0 is the no-effect control and ±100 the full control effect.

SMILES | TDP1 inh | IL-1B inflam inh | Giardia killer | ELG1 repair inh | DT40 TDP1 no CPT | DT40 TDP1 CPT
CC(=O)Nc1ccccc1N(C)S(=O)(=O)c1ccc(C)cc1 | -8% | 24 | -7 | ? | 23µM* | 23µM*
CCOC(=O)[C@]12CCC=C1N(Cc1cccc3ccccc13)C(=O)[C@H](CC(=O)NCCC(C)C)C2 | / | -55* | / | / | 21µM* | 23µM*
CCCCn1c(C(C)NC(=O)CCC)nc2ccccc21 (centres undefined) | 1% | 30 | -11 | -7% | 18µM* | ?
O=C(Cc1ccccc1)Nc1c(C(=O)N2CCN(c3ccc(F)cc3)CC2)oc2ccccc12 | 2% | / | / | / | 26µM* | 16µM*
O=C(NCc1ccc(F)cc1)C1CCN(S(=O)(=O)c2cccc3nonc23)CC1 | -4% | 14 | 13 | 25% | -15% | -15%
CC(CNC(=O)CN1C(=O)NC2(CCOc3ccccc32)C1=O)c1ccccc1 (centres undefined) | 0% | -2 | 2 | 3% | ? | 15µM*
Cc1noc(C)c1S(=O)(=O)N1CCC(C(=O)NCCC2=CCCCC2)CC1 | 8% | 65 | 6 | -6% | ? | ?
CCOc1ccc(CN2CCC(C(=O)N3CCN(c4ccccc4F)CC3)CC2)cc1OC | 1% | -12 | 12 | -11% | -22% | -17%
O=C(CSc1nc(-c2cccs2)cc(C(F)(F)F)n1)Nc1cc(OCC(F)(F)C(F)F)cc([N+](=O)[O-])c1 | -5% | 5 | 10 | ? | 12µM* | 8.2µM*
Cc1ccccc1NC(=O)/C(C#N)=C/c1ccccc1C(F)(F)F | 3% | -72* | -1 | ? | ? | -22%
Nc1nnc(SCC(=O)Nc2sc3c(c2C(=O)c2ccccc2)CCCC3)s1 | -2% | -3 | -25 | -13% | 16µM* | ?
O=C(Nc1nc(-c2cccs2)cs1)C1CC(=O)N(c2ccc3c(c2)OCCO3)C1 (centres undefined) | 4% | / | -27 | / | ? | ?
CCOc1ccc(-n2c(CC)nc3c(cnn3-c3ccc(Cl)cc3)c2=O)cc1 | 0% | / | / | / | 15µM* | 16µM*
C/C(CC(=O)Nc1ccc(Cl)cc1Cl)=N\NC(=O)c1cnccn1 | / | -7 | 37 | 28% | 7% | -3%
Cc1cccc2cc(CN(Cc3ccccc3)C(=O)c3cccc(F)c3)c(Cl)nc12 | -3% | -8 | 9 | -3% | ? | 29µM*
COc1cccc(/C=N/Nc2nc(C)cc(=O)[nH]2)c1OC | / | 25 | 3 | ? | -4% | -4%
CCN(CC)c1cc(C(F)(F)F)nc(-c2ccccn2)n1 | 1% | -9 | -4 | ? | ? | ?
CC(=O)c1ccc(NC(=S)N(C)C2CCN(C)CC2)cc1 | 2% | ? | -14 | 18% | -1% | -11%
COc1cc(NC(=O)Cn2ncc(Cl)c(Cl)c2=O)c(C)cc1[N+](=O)[O-] | -1% | -95* | 2 | ? | 4.6µM* | 2.9µM*
COc1ccc(-c2cc3c(c4c2ccn4C)C2CCC3C2)cc1OC (centres undefined) | / | -23 | / | / | 26µM* | ?
O=C(Nc1cccc(S(=O)(=O)Nc2ccc(Cl)cc2)c1)c1ccc(Cl)nc1 | 0% | -8 | 0 | ? | 0.65µM* | 2.3µM*
Cc1ccc(C)o1 | 15% | / | / | / | / | /
Cc1cc(C)c2cc(CN(CCO)C(c3nnnn3Cc3ccc(F)cc3)C(C)C)c(=O)[nH]c2c1 (centres undefined) | 12% | / | / | 5.2µM* | / | /
COCCNC(=O)Nc1ccc2nc(-c3cccs3)c(-c3cccs3)nc2c1 | 4% | -54* | 17 | ? | ? | ?
CCOC(=O)c1cccc(COC(=O)c2cccc(-c3nnc(-c4ccccc4)o3)c2)c1 | 3% | -10 | 15 | ? | 16µM* | 26µM*
SMILES | TDP1 inh | IL-1B inflam inh | Giardia killer | ELG1 repair inh | DT40 TDP1 no CPT | DT40 TDP1 CPT
NC(=O)CC(NC(=O)c1ccccc1)c1ccc(NC2CCCC2)c([N+](=O)[O-])c1 (centres undefined) | -1% | -1 | 0 | ? | 18µM* | 4.6µM*
CCN(CC)S(=O)(=O)c1ccc(-c2nnc(SCC(C)=O)o2)cc1 | 8% | 39 | 6 | 14% | -12% | 3%
Cn1c(SCC(=O)c2ccccc2)nnc1-c1cccnc1 | 0% | -6 | -16 | ? | -2% | -4%
Clc1ccc(-c2nnc(Sc3nc4ccccc4o3)c3ccccc23)cc1 | 9% | -104* | -6 | ? | 16µM* | ?
Cc1cc(-c2ccccc2)nc(N(C)N)c1S(C)(=O)=O | 4% | -5 | 3 | -2% | -10% | -14%
COc1cc2c(cc1OC)CN(c1ncccc1[N+](=O)[O-])CC2 | / | ? | -1 | ? | -24% | 1%
CN(C)CCCNc1ccc(-c2cc(Nc3cccc(Cl)c3)ncn2)cn1 | 4% | -3 | 7 | ? | ? | ?
COc1cc(/C=C2\SC(c3ccc(C)cc3)=NC2=O)cc(OC)c1OC | 3% | 27 | 4 | 12% | -29% | -5%
COc1ccc(CCNc2ccc(C(CC(N)=O)NC(=O)Cc3cccc4ccccc34)cc2[N+](=O)[O-])cc1 (centres undefined) | 6% | -3 | -1 | 2% | ? | 23µM*
O=C1Nc2ccccc2C1=Nc1ccccc1-c1ccccc1 | / | -70* | 5 | / | ? | ?
CCOC(=O)c1sc(NC(=O)Nc2ccc(Cl)cc2)nc1C | 4% | -28 | 12 | ? | 23µM* | ?
O=C(Nc1cc(C(F)(F)F)ccc1F)C1Cc2c(-c3ccccc3Oc3ccccc3)ccnc2O1 (centres undefined) | / | -1 | / | / | 18µM* | ?
C=CCn1c(=O)c(C(=O)Nc2ccc(C)cc2)c(O)c2ccccc21 | / | 38 | -18 | ? | 12µM* | 18µM*
Cc1c(C(=O)NCC2CCCO2)cccc1[N+](=O)[O-] (centres undefined) | 0% | 7 | 7 | 4% | -18% | 2%
Cc1ccc(-c2nc(CN(C)Cc3ccc4nccnc4c3)c(C)o2)s1 | / | 16 | 13 | -15% | -37% | ?
